Laboratory results from PubChem BioAssay AID588689 (Southern Research Specialized Biocontainment Screening …, 2011).
“And” between values parts separate entries of the source, which are not always exact repeats. Equal values may be shown once. Among all 340,000 compounds or so, about 1,000 (0.29%) were called active. Cut-off read from the data, not from the text of the source: inconclusive = inhibition above about 29% without an active follow-up result; inactive = below that. Only a sample is shown. Measured potencies and affinities stand elsewhere.

Target: Genome polyprotein (Dengue virus type 2 (strain 16681-PDK53)) (UniProt P29991)
Assay: flavivirus cap methylation enzyme inhibition – biochemical, confirmation dose response, primary screen (AID 588689)
Conditions: Dengue-2 NS5 methyltransferase capping enzyme assay, at 25 µM, stronger effect = higher value
[1] = measured here: pilot screen replicate inhibition

Row | Compound | inhibition | inhibition [1]
1 | C=C(CC)C(=O)c1ccc(OCC(=O)O)c(Cl)c1Cl | -3.73% (inactive) | 
2 | O=C(O)COc1ccc2nsnc2c1Cl | -9.55% (inactive) | 
3 | CCOCCCNCC(O)c1ccccc1 (stereo not drawn) | 0% (inactive) | 
4 | CC1(C)CC(=NO)CC(C)(C)N1 | 0% (inactive) | 
5 | COc1cc(C(=O)Nc2ccc(S(=O)(=O)Nc3ncccn3)cc2)c([N+](=O)[O-])cc1OC | 0.74% (inactive) | 
6 | COc1ccc([N+](=O)[O-])cc1NS(=O)(=O)c1ccccc1 | 5.1% (inactive) | 
7 | Cc1cc(NS(=O)(=O)c2ccccc2)c([N+](=O)[O-])cc1C | 4.34% (inactive) | 
8 | COc1ccc(S(=O)(=O)/N=C2/NC(=O)/C(=C\c3cc(OC)c(OC)cc3[N+](=O)[O-])S2)cc1 | 2.45% (inactive) | 
9 | Cc1ccc(/C=N/NC(=O)C(C)Oc2cccc3ccccc23)o1 (stereo not drawn) | -3.22% (inactive) | 
10 | CCC1(C)NC(=O)N(CC(=O)N2CCC(Cc3ccccc3)CC2)C1=O (stereo not drawn) | -9.76% (inactive) | 
11 | C/C(CC(C)C)=N/Nc1ccc([N+](=O)[O-])cc1[N+](=O)[O-] | -3.83% (inactive) | 
12 | CC(Cc1ccccc1)=NNc1ccc([N+](=O)[O-])cc1[N+](=O)[O-] | 10.5% (inactive) | 
13 | CC(=O)NC(C)c1nc2ccccc2n1C(C)C (stereo not drawn) | -3.46% (inactive) | 
14 | COc1ccc(/C=C/C=C2\NC(=S)NC2=O)cc1 | -2.15% (inactive) | 
15 | CC(/C=C1\NC(=S)NC1=O)=C\c1ccccc1 | -7.18% (inactive) | 
16 | CCC(C)(C(=O)NC1CCCC1)N(C(=O)CNC(=O)c1ccccc1)c1c(C)n(C)n(-c2ccccc2)c1=O (stereo not drawn) | 0% (inactive) | 
17 | COc1ccc(CNC(=O)c2cc3ccccc3oc2=O)cc1 | -1.96% (inactive) | 
18 | COc1ccc(CN(C)CC(=O)Nc2c(C)cccc2C)c(OC)c1 | 1.51% (inactive) | 
19 | CCOc1cc(S(=O)(=O)Nc2cc(C)cc(C)c2)ccc1Cl | 0% (inactive) | 
20 | COc1ccc(NS(=O)(=O)c2ccc(Cl)c(N)c2)cc1Br | -3.69% (inactive) | 
21 | COc1ccccc1CCC(=O)N(C)CC(=O)Nc1ccc(F)cc1 | 1.3% (inactive) | 
22 | O=C(NNc1cccc(Cl)c1)c1cccnc1Cl | -5.34% (inactive) | 
23 | COc1cc(/C=C(\C#N)C(=O)Nc2cccc3ncccc23)cc(OC)c1OC | -57.5% (inactive) | 
24 | COc1ccc(/C=C(/C#N)C(=O)Nc2ccccc2C)cc1C(=O)O | 0% (inactive) | 
25 | O=C(CN1CCN(C(c2ccccc2)c2ccccc2)CC1)NC(=O)NCc1ccco1 | -1.64% (inactive) | 

Row | Compound | inhibition | inhibition [1]
26 | COc1cc(/C=N/N=C(/C(=O)c2ccccc2)c2ccccc2)cc(OC)c1O | 0% (inactive) | 
27 | CCN(CC)c1ccc(/C=N/N=C(c2ccccc2)c2ccccc2)c(O)c1 | -35.6% (inactive) | 
28 | O=C(/C(=N/N=C/c1ccc(O)c(O)c1)c1ccccc1)c1ccccc1 | 7.23% (inactive) | 
29 | Oc1ccc(/C=N/N(c2ccccc2)c2ccccc2)c(O)c1O | 9.52% (inactive) | 
30 | CC(C)c1ccc(Nc2nc(N3CCOCC3)nc(N3CCOCC3)n2)cc1 | -4.95% (inactive) | 
31 | COC(=O)C(C(=O)OC)N1C(=O)CCC1=O | -3.21% (inactive) | 
32 | CC(=O)c1ccc(NC(=O)CCc2nnc3ccc(N4CCCC4)nn23)cc1 | 1.97% (inactive) | 
33 | CN(C)C1=NC[C@H](Cc2ccccc2)N1CC1CCC(C(C)(C)C)CC1 (stereo partly drawn) | 0.79% (inactive) | 
34 | Cc1ccc(S(=O)(=O)N2[C@@H](c3ccc(C(C)(C)C)cc3)C(C(=O)O)=CC[C@H]2c2ccc(C(C)C)cc2)cc1 | -2.65% (inactive) | 0.6%
35 | Cc1ccc([C@@H]2CC=C(C(=O)O)[C@H](c3ccc(Cl)cc3)N2S(=O)(=O)c2ccc(C)cc2)cc1 | 19.5% (inactive) | 
36 | Cc1ccc(S(=O)(=O)N2[C@@H](c3ccc(Cl)cc3)C(C(=O)O)=CC[C@H]2c2ccc(Cl)cc2)cc1 | 13.5% (inactive) | 
37 | Cc1ccc([C@@H]2CC=C(C(=O)O)[C@H](c3ccccc3)N2S(=O)(=O)c2ccc(C)cc2)cc1 | -3.2% (inactive) | 
38 | Cc1ccc(S(=O)(=O)NCCC(=O)OCC(=O)N(Cc2ccccc2)C(C)(C)C)cc1 | 7.2% (inactive) | 
39 | CC1(C)CC2CC(C)(CN2C(=O)COC(=O)c2cccc([N+](=O)[O-])c2)C1 (stereo not drawn) | 6.17% (inactive) | 
40 | CC(C(=O)Nc1ccccc1F)N1C(=O)c2ccccc2C1=O (stereo not drawn) | 4.32% (inactive) | 
41 | CC(C(=O)Nc1ccc2c(c1)OCO2)N(C)CC(=O)Nc1ccc(Cl)cc1 (stereo not drawn) | 2.29% (inactive) | 
42 | Cc1ccc2c(C(=O)CN3CCCCC3CCO)c(C)[nH]c2c1 (stereo not drawn) | -12.1% (inactive) | 
43 | Cc1ccc(N2CN(Cc3ccco3)CNC2=S)cc1 | -4.68% (inactive) | 
44 | CC(OC(=O)C1CC1C)C(=O)Nc1ncc(Cl)cc1Cl (stereo not drawn) | -5.81% (inactive) | 
45 | O=S(=O)(Nc1nc2ccccc2nc1NCc1ccco1)c1ccc(F)cc1 | 21.1% (inactive) | 
46 | O=S(=O)(Nc1nc2ccccc2nc1NCc1ccco1)c1ccccc1 | 26.3% (inactive) | 
47 | CCCNC(=O)NC(=O)c1cnccc1C(F)(F)F | 3.85% (inactive) | 
48 | CC1=NOC(=O)/C1=C/c1ccc(O)c(Br)c1 | -9.14% (inactive) | 
49 | CC1=NOC(=O)/C1=C/c1ccc(O)cc1 | 33.3% (inactive) | 
50 | CC1=NOC(=O)/C1=C/c1ccc(O)c(Cl)c1 | 6.53% (inactive) | 

Row | Compound | inhibition | inhibition [1]
51 | CCN(CC)c1ccc(/C=C2/C(=O)ON=C2C)cc1 | -145% (inactive) | 
52 | CCc1nc(SCC(=O)NCCc2ccccc2)n[nH]1 | 0% (inactive) | 
53 | CCCC(c1nnnn1C(C)(C)CC)N1CCN(C(=O)c2ccco2)CC1 (stereo not drawn) | 3.16% (inactive) | 
54 | O=C(c1cccc(S(=O)(=O)Nc2ccc(Br)cc2)c1)N1CCCC1 | -8.06% (inactive) | 
55 | COc1ccc(S(N)(=O)=O)cc1C(=O)NNC(=O)c1cccc(S(=O)(=O)N2CCOCC2)c1 | 3.75% (inactive) | 
56 | Cc1ccc(C)c(S(=O)(=O)N2CCCC2CNC(=O)C(=O)NCc2ccco2)c1 (stereo not drawn) | 0% (inactive) | 
57 | O=C(CN1CCC(c2nc3ccccc3s2)CC1)N1CCCCC1 | -11.7% (inactive) | 
58 | O=C1C=CC(=O)N1c1ccccc1N1C(=O)C=CC1=O | 5.05% (inactive) | 
59 | O=C1c2ccccc2C(=O)N1N(c1ccccc1)c1ccccc1 | 0% (inactive) | 
60 | NC(=O)c1ccc(NCCCN2CCOCC2)c([N+](=O)[O-])c1 | -4.51% (inactive) | 
61 | CC(=O)N1CCN(c2nc(N)c(C#N)c(CC#N)c2C#N)CC1 | -8.51% (inactive) | 
62 | COc1ccc(S(=O)(=O)N2CCOCC2)cc1NC(=O)COC(=O)C1CC1C (stereo not drawn) | -7.51% (inactive) | 
63 | CC1=NN(c2ccccc2)C(=O)C1N=Nc1ccc(S(N)(=O)=O)cc1 (stereo not drawn) | -3.93% (inactive) | 
64 | CCCCc1nc2ccc(S(=O)(=O)O)cc2[nH]1 | -2.87% (inactive) | 
65 | CCN(CC)CCNC(=O)Cn1c(=O)c2cccn2c2ccc(F)cc21 | -0.65% (inactive) | 
66 | O=C(CNC(=O)c1ccc(Br)o1)NNC(=O)COc1ccccc1Cl | 1.1% (inactive) | 
67 | COc1ccc2c(c1)-c1nc(/N=C/c3ccccc3O)sc1CC2 | 29.6% (inactive) | 
68 | COc1ccc2c(c1)-c1nc(/N=C/c3ccc(O)c(OC)c3)sc1CC2 | 27.5% (inactive) | 
69 | Oc1c(CN2CCOCC2)cc(CN2CCOCC2)c(O)c1CN1CCOCC1 | 20.2% (inactive) | 
70 | Oc1c(CN2CCOCC2)ccc(CN2CCOCC2)c1O | 25.3% (inactive) | 
71 | C=CC(n1cncn1)C(O)(c1ccccc1)c1ccccc1 (stereo not drawn) | -1.2% (inactive) | 
72 | COC(=O)c1ccccc1NC1=C/C(=N\S(=O)(=O)c2cccs2)c2ccccc2C1=O | 7.26% (inactive) and 0.39% (inactive) | 
73 | O=C1C(Nc2ccc(O)cc2)=C/C(=N/S(=O)(=O)c2cccs2)c2ccccc21 | 22.4% (inactive) | 
74 | Cc1ccc(S(=O)(=O)/N=C2\C=C(Nc3cccc(C(=O)O)c3)C(=O)c3ccccc32)c(C)c1 | 13.2% (inactive) | 
75 | O=C1C(Nc2ccccc2)=C/C(=N/S(=O)(=O)c2cccs2)c2ccccc21 | 0% (inactive) | 

Row | Compound | inhibition | inhibition [1]
76 | CCc1ccc(S(=O)(=O)/N=C2\C=C(Nc3cccc(C(=O)O)c3)C(=O)c3ccccc32)cc1 | 5.86% (inactive) | 
77 | Cc1ccc(NC2=C/C(=N/S(=O)(=O)c3cccs3)c3ccccc3C2=O)cc1C | 1.44% (inactive) | 
78 | CCc1ccc(S(=O)(=O)/N=C2\C=C(Nc3ccc(C(=O)O)cc3)C(=O)c3ccccc32)cc1 | 26.1% (inactive) | 
79 | Cc1ccc(S(=O)(=O)/N=C2\C=C(Nc3cccc(C(=O)O)c3)C(=O)c3ccccc32)cc1 | 9.52% (inactive) | 
80 | CCOC(=O)C1(CC2CCCCO2)CCN(Cc2c(C)cc(C)cc2-n2cccn2)CC1 (stereo not drawn) | -10.8% (inactive) | 
81 | COc1ccc(S(=O)(=O)N2CCCCC2)cc1NC(=O)COC(=O)c1ccco1 | -2.61% (inactive) | 
82 | O=C(Nc1ccc(F)cc1)OCCOc1ccc([N+](=O)[O-])cc1 | -1.94% (inactive) | 
83 | CC(C)(C)OC(=O)COc1cc(F)ccc1[N+](=O)[O-] | -8.99% (inactive) | 
84 | Cc1cc(NC(=O)C2C3C(=O)N(CCC(C)C)C(C(=O)NCc4ccccc4)C34C=CC2(C)O4)no1 (stereo not drawn) | -10.5% (inactive) | 
85 | Cc1ccc(C(C)C)c(OCC(=O)NCC(c2cccs2)N2CCOCC2)c1 (stereo not drawn) | 0.74% (inactive) | 
86 | Cc1ccc(-n2c(-c3ccc(Cl)cc3Cl)n[nH]c2=S)cc1 | -16.5% (inactive) | -6.44%
87 | COc1ccc(NS(=O)(=O)c2csc(C(=O)N3CCCC3)c2)c(OC)c1 | -6.24% (inactive) | 
88 | O=C(COC(=O)Cc1n[nH]c(=O)c2ccccc12)NNC(=O)c1ccc(Br)cc1 | -4.04% (inactive) | 
89 | CCC(=O)Nn1c(C)nnc1C | -2.7% (inactive) | 
90 | Cc1ccc(S(=O)(=O)N2[C@@H](c3ccc(Cl)cc3)C(C(=O)O)=C[C@H]2CC2CCCC2)cc1 | 19.2% (inactive) | 4.89%
91 | Cc1ccc([C@H]2C(C(=O)O)=C[C@@H](CC3CCCC3)N2S(=O)(=O)c2ccc(C)cc2)cc1 | 20.2% (inactive) | 
92 | Cc1ccc([C@H]2C(C(=O)O)=CC[C@@H](c3ccc(C)cc3)N2S(=O)(=O)c2ccc(C)cc2)cc1 | 5.29% (inactive) | -0.615%
93 | Cc1ccc(S(=O)(=O)N2[C@@H](c3ccc(C(C)(C)C)cc3)C(C(=O)O)=CC[C@H]2c2ccc(Cl)c(Cl)c2)cc1 | 9.77% (inactive) | 
94 | Cc1ccc(S(=O)(=O)N2[C@@H](c3ccc(Cl)cc3)C(C(=O)O)=CC[C@H]2c2ccc(Cl)c(Cl)c2)cc1 | 27.3% (inactive) | 
95 | CCc1ccc([C@@H]2CC=C(C(=O)O)[C@H](c3ccc(Br)cc3)N2S(=O)(=O)c2ccc(C)cc2)cc1 | 25.8% (inactive) | 10.7%
96 | Cc1ccc(S(=O)(=O)N2[C@@H](c3ccc(Br)cc3)C(C(=O)O)=CC[C@H]2c2cccc(Cl)c2)cc1 | -1.32% (inactive) | 1.82%
97 | Cc1ccc(S(=O)(=O)N2[C@@H](c3ccccc3)C(C(=O)O)=CC[C@H]2c2ccc(Cl)c(Cl)c2)cc1 | 10.4% (inactive) | 
